Test results as given in the supplement of paper PMC10849652.
Of roughly 7,900 targets only a part is listed; those with a hit were picked by preference. About 0.6% of all pairs of compound and target were hits.

Assays:
Test in all cases: log2 fold change, soluble protein after heating vs DMSO (PISA); higher = thermal stabilisation; K562 cells, 10 uM, 30 min; active = over 0.2 and 3.5 SD of the protein, either way, in both replicates (recomputed)
[1] = compound: C1=CC=C(C=C1)[C@H](COC2=CC3=C(C=C2)NC(=O)N3)NC(=O)C4=CC=CN(C4=O)CC5=CC(=C(C=C5)F)F
Summary of the method: (§1)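 Quantification of soluble protein used TMTpro 16plex LC-MS/MS, with channel sums equalised. Samples were the supernatant after 21,000xg for 90 min of pooled aliquots from K562 cells (2×10^6 cells/mL) treated with 10 μM compound for 30 min, heated for 3 min over 48°C-58°C, and extracted in PBS with 0.5% NP-40 at 4°C. Values, from duplicates, describe thermal stability against control samples on a log2 fold-change scale.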

[2] = compound: CC1=C(SC2=C1C(=N[C@H](C3=NN=C(N32)C)CC(=O)N)C4=CC=C(C=C4)Cl)C
Summary of the method: as §1

[3] = compound: CC1=C2C(=CC=C1)N=C(N(C2=O)C3=CC=CC=C3C)CN4C=NC5=C(N=CN=C54)N
Summary of the method: as §1

[4] = compound: Cc1sc2c(c1C)C(c1ccc(Cl)cc1)=N[C@@H](CC(=O)OC(C)(C)C)c1nnc(C)n1-2
Summary of the method: as §1

[5] = compound: c1ccc([C@@H]2C[C@H]2NC2CCNCC2)cc1
Summary of the method: as §1

Measured: log2 fold change

HDAC10 (UniProt Q969S8)
inactive: [1] -0.061 | [2] -0.028 | [3] 0.07 | [4] 0.12 | [5] -0.051

GUK1 isoform 2 (UniProt Q16774)
Sequence of UniProt Q16774 (Q16774 whole entry, looked up): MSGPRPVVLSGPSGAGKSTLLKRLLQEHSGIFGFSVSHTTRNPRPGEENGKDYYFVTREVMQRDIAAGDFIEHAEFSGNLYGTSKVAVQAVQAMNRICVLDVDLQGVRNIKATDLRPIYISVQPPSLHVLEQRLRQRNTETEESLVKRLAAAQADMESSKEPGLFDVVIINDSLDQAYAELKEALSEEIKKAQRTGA
inactive: [1] -0.042 | [2] 0.003 | [3] 0.084 | [4] -0.021 | [5] 0.031

GLYR1 (UniProt Q49A26)
inactive: [1] 0.147 | [2] 0.054 | [3] -0.016 | [4] 0.058 | [5] 0.067

FRA10AC1 isoform 3 (UniProt Q70Z53)
inactive: [1] -0.03 | [2] 0.005 | [3] 0.055 | [4] 0.069 | [5] 0.073

GLUD2 (UniProt P49448)
Sequence of UniProt P49448 (P49448 whole entry, looked up): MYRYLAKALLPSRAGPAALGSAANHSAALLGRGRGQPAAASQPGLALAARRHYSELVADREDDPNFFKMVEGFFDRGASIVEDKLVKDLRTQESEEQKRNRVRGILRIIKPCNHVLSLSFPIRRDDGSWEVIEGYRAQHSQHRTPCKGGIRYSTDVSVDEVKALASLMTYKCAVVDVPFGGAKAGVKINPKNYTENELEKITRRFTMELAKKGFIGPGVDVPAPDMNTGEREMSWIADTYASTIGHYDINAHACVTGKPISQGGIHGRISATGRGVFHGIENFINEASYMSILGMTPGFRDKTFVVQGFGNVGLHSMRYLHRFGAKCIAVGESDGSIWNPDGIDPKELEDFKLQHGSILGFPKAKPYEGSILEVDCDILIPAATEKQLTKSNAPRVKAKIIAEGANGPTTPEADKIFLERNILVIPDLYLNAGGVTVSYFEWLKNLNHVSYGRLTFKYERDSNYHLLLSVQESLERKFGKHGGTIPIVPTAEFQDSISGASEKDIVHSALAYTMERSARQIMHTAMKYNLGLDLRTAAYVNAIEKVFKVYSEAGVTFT
inactive: [1] 0.026 | [2] 0.061 | [3] -0.029 | [4] 0.047 | [5] -0.005

FKBP3 (UniProt Q00688)
inactive: [1] 0.014 | [2] 0.003 | [3] 0.01 | [4] 0.011 | [5] -0.016

GALC (UniProt P54803)
inactive: [1] 0.046 | [2] 0.055 | [3] 0.055 | [4] -0.043 | [5] 0.006

HIKESHI (UniProt Q53FT3)
Sequence of UniProt Q53FT3 (Q53FT3 whole entry, looked up): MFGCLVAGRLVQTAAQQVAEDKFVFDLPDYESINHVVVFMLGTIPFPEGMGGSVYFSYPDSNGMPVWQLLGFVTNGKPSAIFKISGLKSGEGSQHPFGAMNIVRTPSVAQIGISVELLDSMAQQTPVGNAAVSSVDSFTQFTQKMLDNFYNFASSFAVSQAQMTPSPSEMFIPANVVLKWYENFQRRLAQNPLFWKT
inactive: [1] 0.014 | [2] 0.12 | [3] 0.149 | [4] -0.091 | [5] -0.027

GATA1 (UniProt P15976)
inactive: [1] 0.061 | [2] -0.014 | [3] 0.064 | [4] 0.117 | [5] 0.029

GALNT1 (UniProt Q10472)
inactive: [1] -0.034 | [2] 0.069 | [3] -0.002 | [4] -0.01 | [5] -0.007

GLUD1 (UniProt P00367)
Sequence of UniProt P00367 (P00367 whole entry, looked up): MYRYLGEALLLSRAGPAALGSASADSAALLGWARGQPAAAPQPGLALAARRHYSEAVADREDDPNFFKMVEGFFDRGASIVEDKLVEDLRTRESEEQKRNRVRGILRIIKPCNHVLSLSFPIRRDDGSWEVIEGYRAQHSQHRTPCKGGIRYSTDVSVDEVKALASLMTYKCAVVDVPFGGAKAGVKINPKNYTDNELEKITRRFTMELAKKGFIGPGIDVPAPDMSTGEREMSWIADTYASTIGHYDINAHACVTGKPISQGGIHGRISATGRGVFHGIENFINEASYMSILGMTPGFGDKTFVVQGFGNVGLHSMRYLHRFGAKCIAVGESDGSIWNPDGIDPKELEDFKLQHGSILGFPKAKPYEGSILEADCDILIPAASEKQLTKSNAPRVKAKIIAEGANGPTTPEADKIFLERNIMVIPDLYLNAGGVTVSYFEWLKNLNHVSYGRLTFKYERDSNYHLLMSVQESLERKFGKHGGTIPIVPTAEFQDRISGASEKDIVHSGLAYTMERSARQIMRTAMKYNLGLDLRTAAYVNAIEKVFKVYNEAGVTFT
inactive: [1] 0.046 | [2] 0.065 | [3] -0.004 | [4] 0.071 | [5] -0.03

GABPA (UniProt Q06546)
inactive: [1] -0.001 | [2] 0.005 | [3] 0.149 | [4] -0.01 | [5] -0.041

GSR (UniProt P00390)
inactive: [1] 0.006 | [2] 0.044 | [3] 0.034 | [4] -0.023 | [5] -0.003

HNRNPF (UniProt P52597)
Sequence of UniProt P52597 (P52597 whole entry, looked up): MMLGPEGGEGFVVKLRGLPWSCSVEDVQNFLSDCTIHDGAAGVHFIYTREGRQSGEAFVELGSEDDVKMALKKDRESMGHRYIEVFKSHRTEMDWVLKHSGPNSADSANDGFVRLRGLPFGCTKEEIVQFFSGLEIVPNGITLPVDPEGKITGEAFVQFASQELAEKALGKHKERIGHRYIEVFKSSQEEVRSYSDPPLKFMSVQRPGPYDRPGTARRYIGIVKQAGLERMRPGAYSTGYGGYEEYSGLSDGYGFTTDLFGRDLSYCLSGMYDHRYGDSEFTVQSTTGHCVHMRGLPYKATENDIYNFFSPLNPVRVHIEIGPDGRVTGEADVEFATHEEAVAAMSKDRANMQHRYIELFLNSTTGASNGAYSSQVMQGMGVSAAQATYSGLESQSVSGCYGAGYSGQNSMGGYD
inactive: [1] -0.032 | [2] -0.049 | [3] -0.019 | [4] -0.02 | [5] -0.017

GID4 (UniProt Q8IVV7)
inactive: [1] -0.012 | [2] -0.021 | [3] 0.138 | [4] 0.048 | [5] 0.009

GUSB (UniProt P08236)
Sequence of UniProt P08236 (P08236 whole entry, looked up): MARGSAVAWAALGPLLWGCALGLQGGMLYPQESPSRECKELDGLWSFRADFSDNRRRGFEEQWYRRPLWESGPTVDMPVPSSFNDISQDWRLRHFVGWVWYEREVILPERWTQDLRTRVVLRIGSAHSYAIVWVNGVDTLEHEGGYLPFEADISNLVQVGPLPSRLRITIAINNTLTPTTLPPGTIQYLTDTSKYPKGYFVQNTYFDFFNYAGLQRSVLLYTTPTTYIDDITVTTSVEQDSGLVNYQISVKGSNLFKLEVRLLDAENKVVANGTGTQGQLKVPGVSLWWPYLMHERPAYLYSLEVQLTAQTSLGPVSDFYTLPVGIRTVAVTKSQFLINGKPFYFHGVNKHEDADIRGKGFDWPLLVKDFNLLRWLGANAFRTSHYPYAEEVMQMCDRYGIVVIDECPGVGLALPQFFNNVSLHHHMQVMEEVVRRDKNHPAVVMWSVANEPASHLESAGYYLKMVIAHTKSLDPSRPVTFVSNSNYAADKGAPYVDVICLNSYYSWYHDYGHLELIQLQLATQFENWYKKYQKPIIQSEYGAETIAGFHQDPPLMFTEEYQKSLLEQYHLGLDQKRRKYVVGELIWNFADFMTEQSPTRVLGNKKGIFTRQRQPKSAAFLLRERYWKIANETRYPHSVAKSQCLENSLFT
inactive: [1] 0.019 | [2] -0.057 | [3] -0.048 | [4] 0.039 | [5] 0.053

GPAT4 (UniProt Q86UL3)
Sequence of UniProt Q86UL3 (Q86UL3 whole entry, looked up): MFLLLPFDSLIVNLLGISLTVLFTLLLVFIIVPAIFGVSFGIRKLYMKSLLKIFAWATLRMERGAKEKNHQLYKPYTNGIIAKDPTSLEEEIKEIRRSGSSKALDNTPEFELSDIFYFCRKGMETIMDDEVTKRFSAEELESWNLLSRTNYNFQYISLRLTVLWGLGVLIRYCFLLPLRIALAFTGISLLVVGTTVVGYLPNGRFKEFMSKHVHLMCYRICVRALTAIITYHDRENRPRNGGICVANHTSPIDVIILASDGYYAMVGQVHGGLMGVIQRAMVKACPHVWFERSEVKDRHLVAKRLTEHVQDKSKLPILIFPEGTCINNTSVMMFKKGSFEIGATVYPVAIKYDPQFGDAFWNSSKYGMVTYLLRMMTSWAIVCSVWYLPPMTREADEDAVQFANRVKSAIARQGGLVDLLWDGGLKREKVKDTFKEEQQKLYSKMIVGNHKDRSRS
inactive: [1] 0.023 | [2] 0.046 | [3] 0.013 | [4] -0.046 | [5] -0.015

GINS2 (UniProt Q9Y248)
inactive: [1] -0.011 | [2] 0.102 | [3] 0.115 | [4] -0.033 | [5] -0.026

GEMIN5 (UniProt Q8TEQ6)
Sequence of UniProt Q8TEQ6 (Q8TEQ6 whole entry, looked up): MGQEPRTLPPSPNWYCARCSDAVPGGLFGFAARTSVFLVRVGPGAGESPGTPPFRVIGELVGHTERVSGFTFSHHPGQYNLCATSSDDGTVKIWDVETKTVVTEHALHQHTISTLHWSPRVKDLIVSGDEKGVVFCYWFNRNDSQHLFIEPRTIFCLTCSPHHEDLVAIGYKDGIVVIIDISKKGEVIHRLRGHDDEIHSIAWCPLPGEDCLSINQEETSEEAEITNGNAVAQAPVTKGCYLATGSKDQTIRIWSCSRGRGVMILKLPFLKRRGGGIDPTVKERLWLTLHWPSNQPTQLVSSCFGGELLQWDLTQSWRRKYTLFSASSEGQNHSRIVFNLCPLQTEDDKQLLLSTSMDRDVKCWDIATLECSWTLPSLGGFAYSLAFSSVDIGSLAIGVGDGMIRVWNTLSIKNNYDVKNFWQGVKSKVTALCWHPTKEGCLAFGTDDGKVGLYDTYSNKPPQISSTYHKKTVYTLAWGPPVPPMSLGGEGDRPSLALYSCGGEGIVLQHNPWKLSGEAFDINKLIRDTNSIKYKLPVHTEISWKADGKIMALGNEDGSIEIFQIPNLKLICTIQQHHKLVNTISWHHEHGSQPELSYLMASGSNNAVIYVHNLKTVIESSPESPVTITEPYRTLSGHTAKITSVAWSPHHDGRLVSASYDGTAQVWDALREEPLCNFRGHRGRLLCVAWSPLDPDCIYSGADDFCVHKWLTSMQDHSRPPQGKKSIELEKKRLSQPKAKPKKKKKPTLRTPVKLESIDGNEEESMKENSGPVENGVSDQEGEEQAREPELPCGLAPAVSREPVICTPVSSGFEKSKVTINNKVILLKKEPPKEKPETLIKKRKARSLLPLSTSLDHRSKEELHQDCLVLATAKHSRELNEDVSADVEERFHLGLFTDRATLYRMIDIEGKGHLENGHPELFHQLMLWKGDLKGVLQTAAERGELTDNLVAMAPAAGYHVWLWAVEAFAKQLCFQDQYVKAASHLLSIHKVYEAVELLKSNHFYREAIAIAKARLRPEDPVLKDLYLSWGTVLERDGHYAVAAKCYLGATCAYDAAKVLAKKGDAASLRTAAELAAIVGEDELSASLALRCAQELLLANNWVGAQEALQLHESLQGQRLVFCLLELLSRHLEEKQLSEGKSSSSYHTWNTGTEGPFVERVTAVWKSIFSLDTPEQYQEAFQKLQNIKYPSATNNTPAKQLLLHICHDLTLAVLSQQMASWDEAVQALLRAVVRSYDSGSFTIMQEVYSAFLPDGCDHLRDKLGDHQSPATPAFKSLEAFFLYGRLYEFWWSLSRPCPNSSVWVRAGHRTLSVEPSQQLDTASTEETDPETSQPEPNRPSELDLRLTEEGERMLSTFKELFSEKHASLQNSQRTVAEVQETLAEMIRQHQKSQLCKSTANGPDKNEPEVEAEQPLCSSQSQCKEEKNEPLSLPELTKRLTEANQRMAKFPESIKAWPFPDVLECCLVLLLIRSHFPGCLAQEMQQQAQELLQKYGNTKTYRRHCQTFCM
inactive: [1] -0.004 | [2] -0.019 | [3] 0.022 | [4] 0.021 | [5] 0.005

FMC1 (UniProt Q96HJ9)
Sequence of UniProt Q96HJ9 (Q96HJ9 whole entry, looked up): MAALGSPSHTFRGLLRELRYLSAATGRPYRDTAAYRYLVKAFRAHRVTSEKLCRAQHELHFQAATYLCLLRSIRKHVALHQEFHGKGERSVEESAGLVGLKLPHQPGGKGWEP
inactive: [1] 0.009 | [2] 0.06 | [3] 0.044 | [4] 0 | [5] -0.002

HNRNPC isoform 2 (UniProt P07910)
inactive: [1] 0.102 | [2] -0.441 | [3] -0.171 | [4] 0.07 | [5] 0.139

GABARAPL1 isoform 2 (UniProt Q9H0R8)
Sequence of UniProt Q9H0R8 (Q9H0R8 whole entry, looked up): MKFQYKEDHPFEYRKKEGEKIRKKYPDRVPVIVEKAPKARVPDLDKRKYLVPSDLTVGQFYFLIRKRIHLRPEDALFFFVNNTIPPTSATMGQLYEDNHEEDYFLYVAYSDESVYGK
inactive: [1] 0.02 | [2] 0.094 | [3] 0.073 | [4] -0.022 | [5] -0.036

HMGCR isoform 3 (UniProt P04035)
inactive: [1] -0.011 | [2] 0.034 | [3] 0.045 | [4] 0.111 | [5] 0.043

HBZ (UniProt P02008)
Sequence of UniProt P02008 (P02008 whole entry, looked up): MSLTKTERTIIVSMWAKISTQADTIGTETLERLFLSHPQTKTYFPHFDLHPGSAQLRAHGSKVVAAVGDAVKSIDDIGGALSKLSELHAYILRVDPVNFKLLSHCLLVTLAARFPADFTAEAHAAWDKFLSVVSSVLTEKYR
inactive: [1] 0.047 | [2] 0.191 | [3] 0.091 | [4] -0.132 | [5] -0.009
